# In PubChem BioAssay:
# “And” between values parts separate entries of the source, which are not always exact repeats. Identical values can stand only once. For part of these data: Measured potencies and affinities stand elsewhere. The source made the active and inactive calls. Unless noted, how the calls were made is not given here.
# How the values were obtained:
# [1] = polyglutamine-triggered caspase-3 activation inhibitors, cell-based (AID 1583); settings: polyglutamine-induced caspase-3 activation, cell assay; stronger effect = higher value;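 tested at 10 µM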
# [2] = suppressors of polyQ aggregation in yeast, 75Q-TubU reporter (AID 1593); settings: Yeast 75Q polyglutamine aggregation reporter
# [3] = rescue of polyQ-huntingtin neuronal dysfunction in worms, whole organism, C. elegans mechanosensory neurons, N-terminal huntingtin (AID 1599); settings: touch response, stronger effect = higher value
# [4] = inhibitors of mitochondrial cytochrome c release, biochemical, purified mitochondria (AID 1603); settings: stronger effect = lower value;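 further: mouse liver mitochondria challenged with calcium chloride; signal normalized to the plate average as 100%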
# [5] = inhibitors of polyQ protein aggregation (AID 1604); settings: polyglutamine-induced protein aggregation inhibition assay; stronger effect = higher value; tested at 2.5 µM
# [6] = enhancers of glutamate uptake in motor neurons, MN-1 cell line (AID 1612); settings: MN-1 motor neuron cells, stronger effect = higher value;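 further: tested at 1 µM final; 0% = mean of DMSO vehicle wells on each plate; positive means more glutamate uptake than control and negative means less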
# [7] = suppressors of polyglutamine aggregation in yeast, 75Q-TubH (AID 1616); settings: S. cerevisiae 75Q-TubH polyglutamine aggregation suppression; stronger effect = higher value
# [8] = hESC survival regulators, cell-based (AID 493140); settings: human embryonic stem cell survival screen; stronger effect = higher value;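 further: cells exposed to compounds for four days before counting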
# [9] = Cy5 fluorescence interference with SSB-bound oligo, artefact control for HCV NS3 helicase inhibitor project, biochemical, NIH Clinical Collection, E. coli SSB (AID 743268)
# [10] = system: Hepatitis C virus NS3 helicase; experiment: HCV NS3 helicase inhibitors, primary screen, biochemical, fluorescence polarization, NIH Clinical Collection (AID 743270); settings: NS3 helicase binding to Cy5-dT15 DNA, stronger effect = higher value, concentration not given here
# [11] = target: Single-stranded DNA-binding protein (Escherichia coli (strain K12)) (UniProt P0AGE0); experiment: E. coli SSB displacement from DNA, counter-screen for HCV NS3 helicase inhibitor project, biochemical, fluorescence polarization, NIH Clinical Collection (AID 743271; in the data active means inhibition above about 28%); settings: stronger effect = higher value, concentration not given here
# [12] = fluorescence interference in NS3h assay format, artefact control for HCV NS3 helicase inhibitor project, biochemical, NIH Clinical Collection (AID 743272); settings: fluorescence interference counterscreen, stronger effect = lower value;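 further: HCV NS3 helicase with a Cy5 labelled single stranded DNA probe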
# [13] = modulation of C. elegans fzo-1 (AID 1259413);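 further: fzo-1 mutant C. elegans worms in liquid wells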; settings: C. elegans fzo-1 modulator screen, mean read-out; stronger effect = higher value
# [14] = target: NAD(+) hydrolase SARM1 (Homo sapiens) (UniProt Q6SZW1); experiment: SARM1 TIR NADase inhibitors, cell lysate, NAD-Glo luminescence (AID 1508614;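 active means compound whose remaining NAD level is above about 45 nM, limit read from the data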); settings: SAM-TIR HEK293T lysate NADase, at 1 µM, stronger effect = higher value
# [15] = target: Mitogen-activated protein kinase 7 (Homo sapiens) (UniProt Q13164); experiment: ERK5 transactivation activators in reporter cells, primary screen, cell-based, HTS (AID 1508626;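 active means luciferase signal above three times the same-plate solvent-only control wells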;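 further: luciferase driven by Gal4-ERK5 fusion binding five Gal4 sites before minimal TATA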); settings: HeLa Gal4-ERK5 transactivation, 18 h, at 5 µM, stronger effect = higher value
# [16] = viability rescue of complex I mutant cybrids, primary screen, cell-based, galactose medium, ATP luminescence (AID 1645843;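 active means z-score of at least 1.8 in each of two replicates, scored against plate mean and spread of sample wells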;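 further: positive z means more ATP and so rescue of galactose-driven cybrid death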); settings: complex I mutant cybrid cells, 72 h, stronger effect = higher value
# [17] = system: R275C/beta2Delta; experiment: modulators of BK channel variants, profiling panel, selectivity assay, cell-based, U2OS BacMam, thallium flux, beta subunits (AID 1259406;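 active means thallium flux through the channel raised or lowered by more than 3 SD from vehicle-only wells, actives on both sides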;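 further: initial slope of Thallos dye fluorescence rise after thallium is added; log ratio against the mean of 0.3% DMSO vehicle wells on the same plate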); settings: at 30 µM
# [18] = system: R275C/beta4; experiment: as above; settings: at 30 µM
# [19] = system: R275C/Slo1WT/beta2; experiment: as above; settings: at 30 µM
# Sequence of NAD(+) hydrolase SARM1 (Homo sapiens) (Q6SZW1 whole entry, looked up, the tested form may be a part): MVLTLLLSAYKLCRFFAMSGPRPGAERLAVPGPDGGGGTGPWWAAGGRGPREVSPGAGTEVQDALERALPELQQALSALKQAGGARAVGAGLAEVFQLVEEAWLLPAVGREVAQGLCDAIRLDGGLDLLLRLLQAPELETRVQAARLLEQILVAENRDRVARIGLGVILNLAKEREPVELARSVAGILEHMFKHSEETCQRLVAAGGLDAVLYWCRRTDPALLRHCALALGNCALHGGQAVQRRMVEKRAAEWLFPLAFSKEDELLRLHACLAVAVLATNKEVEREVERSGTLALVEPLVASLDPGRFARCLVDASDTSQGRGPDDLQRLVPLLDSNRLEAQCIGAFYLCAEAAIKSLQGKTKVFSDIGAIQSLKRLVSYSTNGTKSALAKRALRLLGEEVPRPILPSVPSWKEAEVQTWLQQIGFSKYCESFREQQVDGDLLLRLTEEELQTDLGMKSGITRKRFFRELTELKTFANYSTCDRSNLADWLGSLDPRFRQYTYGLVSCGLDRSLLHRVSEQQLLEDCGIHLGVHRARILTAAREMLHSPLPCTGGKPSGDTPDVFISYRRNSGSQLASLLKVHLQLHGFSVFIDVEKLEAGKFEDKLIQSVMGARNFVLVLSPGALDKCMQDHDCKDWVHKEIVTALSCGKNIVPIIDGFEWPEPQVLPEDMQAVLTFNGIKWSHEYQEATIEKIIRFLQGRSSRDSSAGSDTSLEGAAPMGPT
# Sequence of Mitogen-activated protein kinase 7 (Homo sapiens) (Q13164 whole entry, looked up, the tested form may be a part): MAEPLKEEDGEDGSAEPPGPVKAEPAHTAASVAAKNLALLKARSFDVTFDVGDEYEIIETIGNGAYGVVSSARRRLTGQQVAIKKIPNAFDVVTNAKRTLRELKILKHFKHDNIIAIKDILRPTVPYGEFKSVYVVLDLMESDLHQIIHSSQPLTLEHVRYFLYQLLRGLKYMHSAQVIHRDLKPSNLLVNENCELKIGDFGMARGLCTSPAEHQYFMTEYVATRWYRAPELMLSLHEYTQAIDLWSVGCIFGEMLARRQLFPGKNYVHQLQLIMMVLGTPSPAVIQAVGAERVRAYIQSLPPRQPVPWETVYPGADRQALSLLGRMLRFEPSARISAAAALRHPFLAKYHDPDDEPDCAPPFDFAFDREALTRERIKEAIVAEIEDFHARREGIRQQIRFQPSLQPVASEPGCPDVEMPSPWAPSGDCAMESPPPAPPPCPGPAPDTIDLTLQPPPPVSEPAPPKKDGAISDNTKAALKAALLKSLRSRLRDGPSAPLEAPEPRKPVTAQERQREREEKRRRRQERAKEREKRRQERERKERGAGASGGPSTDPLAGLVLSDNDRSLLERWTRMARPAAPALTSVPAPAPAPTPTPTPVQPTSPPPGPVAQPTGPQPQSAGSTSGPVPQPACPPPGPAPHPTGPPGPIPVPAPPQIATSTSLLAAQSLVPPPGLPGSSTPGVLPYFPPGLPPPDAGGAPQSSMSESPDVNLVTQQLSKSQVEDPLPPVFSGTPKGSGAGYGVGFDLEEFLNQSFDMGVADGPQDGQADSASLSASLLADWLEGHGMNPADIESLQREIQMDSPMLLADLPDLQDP
SMILES,inhibition [1] [%],score [2],rescue above control [3],cytochrome c release ratio [4],inhibition of aggregation [5] [%],glutamate uptake change [6] [%],aggregation suppression score [7],survival [8],fluorescence ratio [9],inhibition [10],inhibition [11],fluorescence ratio [12],mean signal [13],remaining NAD [14],luciferase signal [15],z-score [16],log fold change Tl+ flux [17],log fold change Tl+ flux [18],log fold change Tl+ flux [19]
Cc1onc(-c2c(Cl)cccc2Cl)c1C(=O)N[C@@H]1C(=O)N2[C@@H]1SC(C)(C)[C@@H]2C(=O)O,12.4,1.26,8.15,1.34,56.3,-10.2,1.09,4 (inactive),0.97 (inactive),-2.27% (inactive),-0.48% (inactive),1.03 (inactive),230 (inactive),10 nM (inactive),36 AU (inactive),0.54 (inactive),0.00693 (inactive),-0.0254 (inactive),-0.0106 (inactive)
NS(=O)(=O)c1cc2c(cc1C(F)(F)F)NCNS2(=O)=O,-8.77,1.38,-10.8,0.95,91.6,-18.5,1.31,23.1 (inactive),1.02 (inactive),-3.18% (inactive),-0.48% (inactive),0.93 (inactive),224 (inactive),10 nM (inactive),40 AU (inactive),1.47 (inactive),0.0545 (inactive),0.0202 (inactive),0.0133 (inactive)
Nc1nc(N)c2nc(-c3ccccc3)c(N)nc2n1,13.8,1.58,4.34,0.47,52.6,10.7,1.34,18.2 (inactive),1.01 (inactive),7.73% (inactive),7.91% (inactive),0.9 (inactive),245 (inactive),10 nM (inactive),48 AU (inactive),-0.725 (inactive) and 0.27 (inactive),-0.000652 (inactive),-0.0731 (inactive),0.0101 (inactive)
C[C@H](CS)C(=O)N1CCC[C@H]1C(=O)O,11.5,1.09,-12.7,0.82,37.2,-3.95,1.08,,,,,,261 (inactive),10 nM (inactive),52 AU (inactive),0.49 (inactive) and 0.465 (inactive) and -0.54 (inactive),0.0269 (inactive),-0.00777 (inactive),0.0231 (inactive)
O=C(CCCN1CC=C(n2c(=O)[nH]c3ccccc32)CC1)c1ccc(F)cc1,-1.81,1.12,6.51,1.19,63.6,4.12,1.21,4.83 (inactive),0.99 (inactive),-5.15% (inactive),-0.1% (inactive),1 (inactive),249 (inactive),10 nM (inactive),68 AU (inactive),-0.69 (inactive),0.0699 (inactive),0.00129 (inactive),0.0371 (inactive)
